This is part of a sample that, as a whole, favours compounds with a hit. Of some 79,000 tested, about 15% had one in any assay. Active and inactive are the calls of the source. Rule as the data show it: active = growth inhibition above about 70%; inactive = the rest.
Experiments:
[1] = NCI Yeast Anticancer Drug Screen. Data for the rad52 strain (AID 147);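 also: 0% = growth of vehicle-treated control cultures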; details: S. cerevisiae rad52 mutant growth inhibition, active compounds read high
Outline: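 Compounds are applied to a genetically defined yeast strain lacking normal DNA damage repair, and inhibition of growth is expressed relative to cultures given vehicle only.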

[2] = NCI Yeast Anticancer Drug Screen. Data for the wt1 strain (AID 149);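 also: 0% = growth of vehicle-treated wt1 cultures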; details: S. cerevisiae wt1 strain (SPY 50644) growth inhibition, active compounds read high
Outline: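 The wt1 strain was treated with compounds, and growth was compared with vehicle-treated cultures to give inhibition.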

[3] = NCI Yeast Anticancer Drug Screen. Data for the rad50EPP+ strain (AID 151);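 also: 0% = growth of vehicle-treated control cultures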; details: S. cerevisiae rad50 mutant strain, active compounds read high
Outline: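 Compounds were applied to the rad50EPP+ yeast strain, which bears a defined DNA repair alteration, and growth inhibition was determined relative to vehicle-treated cultures.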

[4] = NCI Yeast Anticancer Drug Screen. Data for the mgt1 strain (AID 153); details: S. cerevisiae mgt1 mutant growth inhibition, active compounds read high
Outline: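 Strain: mgt1 yeast, one of a set carrying defined DNA damage repair or cell cycle control alterations. Compound-treated growth compared with vehicle.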

[5] = NCI Yeast Anticancer Drug Screen. Data for the rad50 strain (AID 155);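 also: 0% = growth of vehicle-only cultures of the same strain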; details: S. cerevisiae rad50 strain growth inhibition, active compounds read high
Outline: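 Cells are treated with compound, grown, and their growth is then scored against vehicle-only cultures of the same repair-deficient yeast strain.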

[6] = NCI Yeast Anticancer Drug Screen. Data for the rad14 strain (AID 159);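 also: 0% = growth of vehicle-treated control cultures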; details: S. cerevisiae rad14 strain growth inhibition, active compounds read high
Outline: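 Readout: yeast growth inhibition, referenced to vehicle-only cultures. Strain bears a defined alteration in DNA damage repair.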

[7] = NCI Yeast Anticancer Drug Screen. Data for the sgs1 mgt1 strain (AID 161);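 also: 0% = growth of cultures given vehicle only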; details: S. cerevisiae sgs1 mgt1 strain, active compounds read high
Outline: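 Read-out: growth inhibition vs vehicle controls. Cells: mutant yeast strain deficient in DNA damage repair.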

[8] = NCI Yeast Anticancer Drug Screen. Data for the CLN2oe strain (AID 163);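 also: 0% = growth of vehicle-only control cultures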; details: S. cerevisiae CLN2oe strain, active compounds read high
Outline: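 Growth of a genetically modified yeast strain is measured after compound exposure and compared with cultures given vehicle alone.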

[9] = NCI Yeast Anticancer Drug Screen. Data for the cln2 rad14 strain (AID 165);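 also: 0% = growth equal to vehicle treated cultures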; details: S. cerevisiae cln2 rad14 strain, active compounds read high
Outline: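 Compounds are applied to the cln2 rad14 yeast strain, and growth is then compared with that of vehicle-treated cultures to give inhibition.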

[10] = NCI Yeast Anticancer Drug Screen. Data for the bub3 strain (AID 167); details: S. cerevisiae bub3 mutant strain, active compounds read high
Outline: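 Part of a panel of yeast mutants defective in DNA damage repair or cell cycle regulation. Each strain is grown with compound, and inhibition is calculated relative to solvent-treated cultures.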

[11] = NCI Yeast Anticancer Drug Screen. Data for the wt2 strain (AID 169);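 also: 0% = growth of vehicle-treated yeast cultures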; details: S. cerevisiae wt2 strain growth inhibition, active compounds read high
Outline: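 This strain belongs to a panel of yeast strains with defined genetic alterations in DNA damage repair or cell cycle control. Compounds are applied, and growth inhibition is measured against vehicle-treated cultures.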

[12] = NCI Yeast Anticancer Drug Screen. Data for the sgs1 strain (AID 173);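 also: 0% = growth of vehicle-only control cultures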; details: S. cerevisiae sgs1 mutant, active compounds read high
Outline: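 Growth of a yeast strain bearing a defined genetic alteration is measured after compound treatment. Inhibition is expressed relative to vehicle-only controls.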

[13] = NCI Yeast Anticancer Drug Screen. Data for the mlh1 rad18 strain (AID 175); details: S. cerevisiae mlh1 rad18 strain growth inhibition, active compounds read high
Outline: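 Read-out is yeast growth inhibition, calculated against vehicle-only controls. The compound was applied to a strain engineered with DNA damage repair alterations.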

[14] = NCI Yeast Anticancer Drug Screen. Data for the rad18 strain (AID 177); details: S. cerevisiae rad18 mutant growth inhibition, active compounds read high
Outline: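 Growth of the mutant yeast strain after compound exposure, normalised to vehicle-only cultures.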

[15] = NCI Yeast Anticancer Drug Screen. Data for the mec2-1 strain (AID 157); details: S. cerevisiae mec2-1 strain, active compounds read high
Outline: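 Strain: mec2-1 (DNA repair/cell cycle alteration). Compound exposure, then growth measured; inhibition expressed relative to vehicle.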

[16] = NCI Yeast Anticancer Drug Screen. Data for the mlh1 strain (AID 171);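 also: 0% = growth of vehicle-treated control cultures of the same strain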; details: S. cerevisiae mlh1 strain growth inhibition, active compounds read high
Outline: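 Growth of the mutant yeast strain after compound exposure, expressed as inhibition relative to vehicle-only controls.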

[17] = at 5.0 µM (retest, dose inferred, filed as 0.5)
[18] = at 50.0 µM (retest, dose inferred, filed as 5.0)

Measured: growth inhibition

c1ccc2c(c1)-c1nc3ccccc3cc1C2N1CCOCC1 (stereo not drawn)
active: [3]; at 100.0 µM 77% | [5]; at 50.0 µM 72.7% | [7]; at 50.0 µM 70.5%
inactive: [1]; at 1.2 µM -2% | [1]; at 3.7 µM 1% | [1]; at 11.0 µM 4% | [1]; at 33.0 µM 8% | [1]; at 100.0 µM 16% | [2]; at 1.2 µM 1% | [2]; at 3.7 µM 2% | [2]; at 11.0 µM 4% | [2]; at 33.0 µM 2% | [2]; at 100.0 µM 5% | [3]; at 1.2 µM 6% | [3]; at 3.7 µM 25% | [3]; at 11.0 µM 51% | [3]; at 33.0 µM 68% | [4]; at 1.2 µM 0% | [4]; at 3.7 µM -1% | [4]; at 11.0 µM -1% | [4]; at 33.0 µM 3% | [4]; at 100.0 µM 17% | [5]; at 1.2 µM 0% | [5]; at 3.7 µM -1% | [5]; [17] -6% | [5]; at 11.0 µM 10% | [5]; at 33.0 µM 9% | [5]; [18] 55% | [5]; at 100.0 µM 17% | [6]; at 1.2 µM 0% | [6]; at 3.7 µM 0% | [6]; at 11.0 µM -1% | [6]; at 33.0 µM -4% | [6]; at 100.0 µM 21% | [7]; [17] -13% | [7]; [18] 65% | [8]; at 1.2 µM -6% | [8]; at 3.7 µM -2% | [8]; at 11.0 µM -10% | [8]; at 33.0 µM -8% | [8]; at 100.0 µM -3% | [9]; [17] -32% | [9]; [18] 13% | [9]; at 50.0 µM 3.95% | [10]; at 1.2 µM 3% | [10]; at 3.7 µM 6% | [10]; [17] 7% | [10]; at 11.0 µM -17% | [10]; at 33.0 µM 29% | [10]; [18] 34% | [10]; at 50.0 µM 49.2% | [10]; at 100.0 µM 27% | [11]; at 1.2 µM -1% | [11]; at 3.7 µM 1% | [11]; at 11.0 µM 2% | [11]; at 33.0 µM 7% | [11]; at 100.0 µM 26% | [12]; at 1.2 µM 2% | [12]; at 3.7 µM 4% | [12]; at 11.0 µM 8% | [12]; at 33.0 µM 18% | [12]; at 100.0 µM 38% | [13]; [17] -1% | [13]; [18] 47% | [13]; at 50.0 µM 61.1% | [14]; at 1.2 µM 7% | [14]; at 3.7 µM 5% | [14]; at 11.0 µM 12% | [14]; at 33.0 µM 11% | [14]; at 100.0 µM 6%

CC(/C=C/c1ccc2c(c1)OCO2)[N+](=O)[O-] (stereo not drawn)
active: [1]; at 3.7 µM 93% | [1]; at 11.0 µM 99% | [1]; at 33.0 µM 99% | [1]; at 100.0 µM 99% | [2]; at 3.7 µM 71% | [2]; at 11.0 µM 99% | [2]; at 33.0 µM 100% | [2]; at 100.0 µM 99% | [3]; at 1.2 µM 73% | [3]; at 3.7 µM 94% | [3]; at 11.0 µM 99% | [3]; at 33.0 µM 99% | [3]; at 100.0 µM 99% | [5]; at 3.7 µM 86% | [5]; [17] 86% | [5]; at 11.0 µM 99% | [5]; at 33.0 µM 99% | [5]; [18] 97% | [5]; at 50.0 µM 99.6% | [5]; at 100.0 µM 99% | [15]; at 11.0 µM 100% | [15]; at 33.0 µM 99% | [15]; [18] 99% | [15]; at 50.0 µM 99.7% | [15]; at 100.0 µM 99% | [6]; at 11.0 µM 100% | [6]; at 33.0 µM 99% | [6]; at 100.0 µM 100% | [7]; [18] 98% | [7]; at 50.0 µM 99.5% | [8]; at 11.0 µM 99% | [8]; at 33.0 µM 99% | [8]; at 100.0 µM 99% | [9]; [18] 98% | [9]; at 50.0 µM 99.2% | [10]; at 11.0 µM 99% | [10]; at 33.0 µM 99% | [10]; [18] 98% | [10]; at 50.0 µM 99% | [10]; at 100.0 µM 98% | [11]; at 3.7 µM 97% | [11]; at 11.0 µM 100% | [11]; at 33.0 µM 100% | [11]; at 100.0 µM 100% | [16]; at 11.0 µM 99% | [16]; at 33.0 µM 99% | [16]; at 100.0 µM 99% | [12]; at 3.7 µM 82% | [12]; at 11.0 µM 99% | [12]; at 33.0 µM 99% | [12]; at 100.0 µM 99% | [13]; [18] 98% | [13]; at 50.0 µM 99.4% | [14]; at 11.0 µM 99% | [14]; at 33.0 µM 99% | [14]; at 100.0 µM 99%
inactive: [1]; at 1.2 µM 40% | [2]; at 1.2 µM 8% | [5]; at 1.2 µM 33% | [15]; at 1.2 µM 4% | [15]; at 3.7 µM 30% | [15]; [17] 2% | [6]; at 1.2 µM 18% | [6]; at 3.7 µM 61% | [7]; [17] 62% | [8]; at 1.2 µM -1% | [8]; at 3.7 µM 37% | [9]; [17] -13% | [10]; at 1.2 µM 23% | [10]; at 3.7 µM 69% | [10]; [17] 46% | [11]; at 1.2 µM 10% | [16]; at 1.2 µM -2% | [16]; at 3.7 µM 64% | [12]; at 1.2 µM 30% | [13]; [17] 66% | [14]; at 1.2 µM 10% | [14]; at 3.7 µM 58%

From PubChem BioAssay (NCI)
